# Screens as filed in PubChem BioAssay.
# Vif imaging = HIV Vif self-association inhibitors, primary screen, imaging, HEK293T, single point. HEK293T cells, Vif self-association by quenched fluorescence, 24 h. inhibition, % at 7.49 µM. 340,000 compounds, 0.35% hits. AID 602346, 2012; in the data active = inhibition above about 50%, passing the limit was not always enough; inconclusive = no clear call, values can overlap the other calls; inactive = below about 31%
# esBAF inh = Bmi1 luciferase reporter increase in mESCs, primary screen, esBAF inhibitor project, mouse ES cells, Bmi1 luciferase knock-in, single point; 24 h; 100% = twice the neutral-well signal; reporter increase, % at 12.5 µM; 350,000 compounds, 2% hits; in the data active = activation above about 40%; inconclusive = no clear call, values can overlap the other calls;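 also: a rise in the Bmi1 reporter signal indicates esBAF inhibition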
# Wnt bcat act = Wnt/beta-catenin pathway activators, primary screen, cell-based, plate reader, single point. Wnt/beta-catenin reporter cell assay, activator. activation, % at 9.35 µM. 300,000 compounds, 1.2% hits; in the data active = activation above about 30%, passing the limit was not always enough; inconclusive = no clear call, values can overlap the other calls
# MITF act = activators of MITF-driven TRPM1 promoter reporter, primary screen, cell-based, SK-MEL-5, luciferase, single point; 300,000 compounds, 0.75% hits; AID 588334, 2011; SK-MEL-5 TRPM1-promoter luciferase, 24 h; % of positive control, neutral wells = 0; activation, % at 12.5 µM;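 active = mean activation of at least 80% with every replicate also reaching 80%; inconclusive = mean reaches 80% but some replicate falls short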
# PvdQ acylase = P. aeruginosa PvdQ acylase inhibitors, primary screen, biochemical, fluorescence, plate reader and imaging, single point; AID 488965, 2010; inhibition, % at 10 µM; PvdQ acylase [Pseudomonas aeruginosa LESB58]; purified PvdQ acylase; 340,000 compounds, 0.063% hits; in the data active = inhibition above about 30%, passing the limit was not always enough; inconclusive = no clear call, values can overlap the other calls
# N-glyco inh = increase of ERlucT glycosylation luciferase signal, primary screen, N-linked glycosylation inhibitor project, D54 ERlucT cells, luminescence, set 2; D54 ERlucT glycosylation luciferase reporter, 24 h; percent of 100 nM tunicamycin response; reporter increase, % at 12.5 µM; 360,000 compounds, 0.23% hits; AID 588692, 2011;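 active = mean luciferase reporter signal, scaled so untreated is 0 and the glycosylation-blocking control 100, at or above a set limit in every replicate; inconclusive = mean reaches the limit but not every replicate does; inactive = mean below the limit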;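 also: luciferase carries N-glycosylation sites so blocking glycosylation raises the light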
# A number is an active result; – = inactive; ? = inconclusive; · = not tested or not shown. Rows were chosen to be rich in hits. Some 2.9% of all compounds tested hit in one or more screens of this group.
SMILES,Vif imaging,esBAF inh,Wnt bcat act,MITF act,PvdQ acylase,N-glyco inh
COC(C(=O)Nc1ccnn1C1CCN(C(=O)c2ccc(C=O)cc2)CC1)c1ccccc1 (stereo not drawn),–,–,–,–,–,–
CCCS(=O)(=O)c1cnc(C2COc3ccccc3O2)nc1N (stereo not drawn),80,–,–,–,–,–
CCc1cccc(NC(=O)CCS(=O)(=O)c2cc3c(cc2C)NC(=O)CO3)c1,134.1,–,–,·,–,–
Cc1sc(NC(=O)Nc2ccccc2)c(C(N)=O)c1C,–,?,33.0,–,–,–
Cc1nn(CC(=O)Nc2ccccn2)c(=O)c2ccccc12,–,–,–,–,–,–
Cc1cc([N+](=O)[O-])ccc1NC(=O)/C=C/c1cccs1,·,·,35,–,–,–
CC(C)c1cccc(-c2csc(C(O)c3ccco3)n2)c1 (stereo not drawn),–,54,–,·,·,–
CC(=O)Nc1cccc(NC(=O)c2ccc3[nH]c(C)c(C)c3c2)c1,–,49,–,–,–,–
O=C(C[C@H]1CC[C@H]2[C@@H](COC[C@H](O)CN2Cc2ccc(Oc3ccccc3)cc2)O1)N1CCCCC1,·,–,·,·,·,·
CC(=O)Nc1ccc(C=C(C#N)c2ccc(C)cc2)cc1,–,?,47,·,·,–
Cc1ccc(S(=O)(=O)N(C)C[C@@H]2OCCCC[C@H](C)Oc3ccc(NC(=O)Nc4c(C)noc4C)cc3C(=O)N([C@@H](C)CO)C[C@H]2C)cc1,·,–,·,·,·,·
C[C@@H]1CN([C@@H](C)CO)S(=O)(=O)c2ccc(-c3cccc(C(=O)N(C)C)c3)cc2O[C@H]1CN(C)C,·,–,·,·,·,·
Cc1cnc(NC(=O)c2ccc3ncsc3c2)s1,–,·,48,–,–,–
Cc1ccc(C(C)(C)NC(=O)C2CCC(=O)N(C3CCCCCC3)C2)cc1 (stereo not drawn),–,74,–,–,–,–
c1nc(C2CCCCC2)cc2cc3c(cc12)OCO3,·,51,–,–,–,–
COc1ccc(-c2nc(-c3cccc(C)c3)no2)cc1OC,–,46,–,–,–,–
COCC#Cc1cnc2c(c1)C(=O)N([C@H](C)CO)C[C@@H](C)[C@@H](CN(C)C(=O)Nc1cc(F)ccc1F)O2,·,–,·,·,·,·
Cc1cc(C)n2cc(CSc3ccc(Cl)cc3)nc2n1,–,–,–,–,–,–
COc1ccccc1C(C#N)c1cccc(Cl)n1 (stereo not drawn),–,–,–,–,116.3,–
O=C(NCc1ccco1)c1ccccc1,–,–,–,·,–,–
C[C@@H]1CCCCO[C@@H](CN(C)CC2CC2)[C@@H](C)CN([C@H](C)CO)C(=O)c2cc(NS(C)(=O)=O)ccc2O1,·,–,·,·,·,·
Brc1ccccc1-c1nnc(COc2cccc3cccnc23)o1,–,·,·,–,–,–
O=C(CSc1nnc(-c2ccncc2)o1)Nc1cc(F)ccc1F,·,–,33,–,–,–
Nc1c(C(=O)Nc2ccc(S(=O)(=O)N3CCCC3)cc2)sc2nc3ccc(OC(F)(F)F)cc3cc12,96,·,–,–,–,100
CCOc1cccc(C(=O)NC(=S)Nc2cccnc2)c1,–,·,·,–,–,–
SMILES,Vif imaging,esBAF inh,Wnt bcat act,MITF act,PvdQ acylase,N-glyco inh
COc1ccc(NC(=O)c2ccccc2O)c(OC)c1,–,53,–,–,–,–
C[C@H](CO)N1C[C@H](C)[C@H](CN(C)CC2CCOCC2)Oc2ncc(-c3cccc(F)c3)cc2C1=O,·,–,·,·,·,·
COc1ccc(NC(=O)C2C(c3ccc4c(c3)OCO4)=Nc3ccccc3N2C(C)=O)cc1 (stereo not drawn),·,·,35.5,·,·,·
Cc1cc(C(=O)COc2ccccc2C(N)=O)c(C)n1C1CC1,–,·,39,–,–,–
COC1CCN(C(=O)C2CCC(=O)N(C3CCCCCC3)C2)CC1 (stereo not drawn),–,56.4,–,–,–,–
O=C(Cc1ccccc1)Nc1ccc2oc(-c3ccncc3)nc2c1,–,–,–,·,–,–
CC1(C)Cc2c(sc(NC(=O)Nc3ccccc3)c2C(N)=O)CO1,–,54.7,–,·,–,–
O=c1cnn(-c2ccc(Cl)cc2Cl)c(-c2ccccc2)c1,–,49,·,–,–,–
CSc1ccccc1NC(=O)c1cnc2scc(C)n2c1=O,–,–,–,–,–,–
C/C(=N\Nc1ccc(Cl)cc1)c1ccncc1,–,–,–,·,–,–
COc1cc(OC)cc(C(=O)N2CCCc3ccccc32)c1,–,–,–,–,–,–
Cn1cnc(S(=O)(=O)N[C@H]2CC[C@@H](CC(=O)NCC3CCCCC3)O[C@H]2CO)c1,·,–,·,·,·,·
Cc1c(NC(=O)c2ccc(Cl)c([N+](=O)[O-])c2)cccc1-n1cnnn1,55.9,–,–,–,–,–
COc1cc2ccccc2cc1C(=O)Nc1ccc(O)cc1,–,?,53,·,–,–
Cc1ccc(-n2nnc(-c3cnc4ccccc4c3)n2)cc1,–,–,–,–,–,–
COc1c(Br)cc(Br)cc1/C=C1/C(=O)N=C(N)N1C,96,–,–,–,–,–
CCSc1nnc(-c2c[nH]c3ccccc23)o1,–,49,·,–,–,–
Cn1cc(S(=O)(=O)Nc2ccc(Oc3ccccc3)cc2)c(=O)n(C)c1=O,–,–,–,–,–,–
Cc1ccc(C(=O)NC(C#N)=C(Cl)Cl)cc1,·,·,77.1,·,·,·
Cc1ccc(-c2nnc(N(C)C(=O)c3cccnc3)s2)cc1,–,·,–,–,–,–
N/C(=N\OC(=O)c1cccnc1)c1ccccc1Cl,–,74,–,–,–,–
CO[C@H]1CN(C)C(=O)c2ccc(NC(=O)c3ccno3)cc2OC[C@@H](C)NC[C@@H]1C,·,–,·,·,·,·
COc1ccc(CN(C)C[C@@H]2OCCCC[C@H](C)Oc3ccc(NC(=O)Nc4ccc(C(F)(F)F)cc4)cc3C(=O)N([C@H](C)CO)C[C@H]2C)cc1,·,–,·,·,·,·
COc1ccc(C2=C(CN(C)C)C(c3ccccc3)c3ccccc3O2)cc1 (stereo not drawn),–,71,·,–,–,–
O=C(Nc1ccc(Nc2ccccc2)cc1)c1ccc(Br)o1,–,57,–,–,–,–
O=[N+]([O-])c1ccc(Sc2n[nH]c(-c3ccccc3)n2)nc1,–,51,–,·,–,–
CCOc1ccc(C2=C(C=C(C#N)C#N)C(c3ccccc3)c3ccccc3O2)cc1 (stereo not drawn),–,·,–,–,–,–
CCn1c(SCC(=O)NCC2CCCO2)nnc1-c1ccc(Cl)cc1 (stereo not drawn),53.5,–,–,–,–,–
COCC(=O)Nc1ccc2c(c1)C(=O)N(C)[C@H]1CC[C@@H](CC(=O)NCCc3ccccc3)O[C@@H]1CO2,·,–,·,·,·,·
